# Measurements as given in PubChem BioAssay (Tox21).
# A number with no mark means an inactive call. Records with an inconclusive call do not appear. Entries that show only a call come without a potency. Active and inactive are the calls of the source. Unless noted, calls follow the shape of the full dose curve.
# Assays:
# [1] = Nuclear factor erythroid 2-related factor 2/antioxidant responsive element (Nrf2/ARE) small molecule agonists: qHTS cell viability counter screen in human keratinocytes (AID 1919968; active = well fitted curve in the direction sought with a large enough effect in the repeat runs; an effect the other way counts as inactive or inconclusive; also: nearly all actives have a fitted effect of over 55% in size; also: potency is read from the fitted curve at half-maximal effect)
# Method in brief: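 Cytotoxicity was multiplexed with the Nrf2/ARE luciferase assay in the same wells. Stably transfected HaCaT keratinocytes were treated with test compounds for 23 h at 37 C. Cell viability was then measured by CellTiter-Fluor fluorescence.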
# [2] = Nuclear factor erythroid 2-related factor 2/antioxidant responsive element (Nrf2/ARE) small molecule agonists: luciferase reporter gene qHTS assay in human keratinocytes (AID 1919969); also: nearly all actives have a fitted effect of over 35% in size
# [3] = target: Gonadotropin-releasing hormone receptor (Homo sapiens) (UniProt P30968); test: Human gonadotropin-releasing hormone receptor (GnRHR) small molecule agonists, calcium flux assay in GnRHR-HEK293 cells (AID 1920063); also: nearly all actives have a fitted effect of over 35% in size
# Chain of Gonadotropin-releasing hormone receptor (Homo sapiens) (P30968 whole entry, looked up): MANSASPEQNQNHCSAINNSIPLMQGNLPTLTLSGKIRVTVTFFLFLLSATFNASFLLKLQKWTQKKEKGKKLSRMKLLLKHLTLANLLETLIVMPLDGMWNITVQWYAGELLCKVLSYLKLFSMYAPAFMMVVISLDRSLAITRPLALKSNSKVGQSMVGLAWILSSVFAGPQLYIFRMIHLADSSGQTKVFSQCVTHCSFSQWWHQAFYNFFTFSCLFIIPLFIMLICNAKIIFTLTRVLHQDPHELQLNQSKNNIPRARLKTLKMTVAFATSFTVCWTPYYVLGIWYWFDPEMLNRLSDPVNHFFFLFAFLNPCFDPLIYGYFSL
# Method in brief: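 Agonist activity was measured as intracellular calcium flux in HEK293 cells engineered to stably express human GnRHR. After dye loading for 1 hour at 37 C, compounds in DMSO were added and fluorescence was followed for 3 minutes.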
# [4] = target: KiSS-1 receptor (Homo sapiens) (UniProt Q969F8); test: Human kisspeptin (KISS1R) small molecule agonists, calcium flux assay in KISS1R-HEK293 cells (AID 1920064; active = well fitted curve in the direction sought with a large enough effect in the repeat runs; an effect the other way counts as inactive or inconclusive)
# Chain of KiSS-1 receptor (Homo sapiens) (Q969F8 whole entry, looked up): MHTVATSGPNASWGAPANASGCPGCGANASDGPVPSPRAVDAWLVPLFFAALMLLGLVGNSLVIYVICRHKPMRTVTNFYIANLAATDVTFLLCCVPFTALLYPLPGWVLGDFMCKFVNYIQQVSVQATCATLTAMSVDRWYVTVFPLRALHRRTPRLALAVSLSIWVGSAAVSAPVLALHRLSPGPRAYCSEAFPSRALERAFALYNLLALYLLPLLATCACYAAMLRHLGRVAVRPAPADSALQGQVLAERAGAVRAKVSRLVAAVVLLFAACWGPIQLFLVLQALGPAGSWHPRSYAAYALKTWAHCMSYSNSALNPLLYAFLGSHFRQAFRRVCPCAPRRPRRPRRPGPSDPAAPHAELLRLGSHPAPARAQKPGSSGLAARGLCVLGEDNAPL
# Method in brief: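 Agonist activity is monitored as intracellular calcium rise in engineered HEK293 cells carrying human KISS1R. Cells are dye-loaded for 1 h at 37 C before compound addition, and fluorescence is recorded for 3 min.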
# [5] = G protein-coupled receptor (GPCR) small molecule agonists, calcium flux assay: HEK293 wild type cell line counter screen (AID 1920065)
# Method in brief: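 Seed cells, incubate 18 h (37 C, 5% CO2); add calcium dye, 1 h at 37 C; pin-transfer compounds, ATP control or DMSO; read fluorescence 480/540 nm each second for 3 min.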
# [6] = p53 small molecule agonists, cell-based qHTS assay with rat liver microsomes (AID 1963578)
# Method in brief: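 p53RE-bla cells, 4,000/well, pre-incubated 5 h, then given compounds plus rat liver microsomes (0.5 mg/mL final) and NADPH (0.5 mg/mL final). Incubation 16 h at 37 C; beta-lactamase reporter read by LiveBLAzer fluorescence after 2 h at room temperature.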
# [7] = p53 small molecule agonists, cell-based qHTS assay with rat liver microsomes: qHTS cell viability counter screen (AID 1963580); also: nearly all actives have a fitted effect of over 45% in size
# Method in brief: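 Counter screen for cytotoxicity under metabolic activation: rat liver microsomes and NADPH, 0.5 mg/mL final each, added with compounds to p53RE-bla HCT-116 cells; 16 h at 37 C, then ATP luminescence read.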
# [8] = p53 small molecule agonists, cell-based qHTS assay: qHTS cell viability counter screen (AID 1963581); also: nearly all actives have a fitted effect of over 45% in size
# Method in brief: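 Viability was counter-screened in parallel with the p53 agonist reporter by measuring intracellular ATP luminescence in the same HCT-116 p53RE-bla wells after 16 h compound treatment at 37 C.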
# [9] = p53 small molecule agonists, cell-based qHTS assay (AID 1963582; active = well fitted activation curve with a large enough effect in the signal ratio in the repeat runs, not every such curve was filed as active; the % refers to the signal ratio)
# Method in brief: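 Cells carrying a p53-responsive bla reporter are treated with test compounds for 16 h at 37 C; beta-lactamase activity is then detected with LiveBLAzer B/G FRET substrate after 2 h at room temperature.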
# [10] = target: 5-hydroxytryptamine receptor 2A (Homo sapiens) (UniProt P28223); test: 5-hydroxytryptamine receptor 2A (HTR2A) small molecule antagonists, cell-based qHTS assay (AID 1963586); also: nearly all actives have a fitted effect of over 45% in size
# Chain of 5-hydroxytryptamine receptor 2A (Homo sapiens) (P28223 whole entry, looked up): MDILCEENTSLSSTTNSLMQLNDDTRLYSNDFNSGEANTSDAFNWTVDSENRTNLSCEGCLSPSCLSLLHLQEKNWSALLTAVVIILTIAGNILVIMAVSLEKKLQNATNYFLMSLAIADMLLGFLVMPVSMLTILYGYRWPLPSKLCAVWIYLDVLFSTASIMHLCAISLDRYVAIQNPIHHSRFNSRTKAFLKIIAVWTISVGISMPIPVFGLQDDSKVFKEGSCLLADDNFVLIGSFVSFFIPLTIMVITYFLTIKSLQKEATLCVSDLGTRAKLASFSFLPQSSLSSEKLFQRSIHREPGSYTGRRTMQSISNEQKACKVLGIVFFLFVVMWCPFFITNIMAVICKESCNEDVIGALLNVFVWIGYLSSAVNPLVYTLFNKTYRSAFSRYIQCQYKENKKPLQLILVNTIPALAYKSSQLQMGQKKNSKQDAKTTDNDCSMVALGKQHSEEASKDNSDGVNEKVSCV
# Method in brief: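 CHO cells stably expressing human HTR2A were plated for 18 h at 37 C, then loaded with calcium dye for 1 h. Compounds were preincubated 5 min at room temperature before DOI (4 nM solution) was added. Kinetic fluorescence was read for 3 min.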
# [11] = target: 5-hydroxytryptamine receptor 2A (Homo sapiens) (UniProt P28223); test: 5-hydroxytryptamine receptor 2A (HTR2A) small molecule agonists, cell-based qHTS assay (AID 1963587); also: nearly all actives have a fitted effect of over 30% in size
# Method in brief: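 HTR2A-CHO cells, plated 18 h at 37 C/5% CO2, dye-loaded 1 h at 37 C; compounds in DMSO added by pin tool (agonist mode). Intracellular calcium flux read as kinetic fluorescence on FDSS over 2 min at 1 s intervals.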
# [12] = target: Muscarinic acetylcholine receptor M1 (Homo sapiens) (UniProt P11229); test: Cholinergic receptor muscarinic 1 (CHRM1) small molecule antagonists, cell-based qHTS assay (AID 1963588); also: nearly all actives have a fitted effect of over 40% in size
# Chain of Muscarinic acetylcholine receptor M1 (Homo sapiens) (P11229 whole entry, looked up): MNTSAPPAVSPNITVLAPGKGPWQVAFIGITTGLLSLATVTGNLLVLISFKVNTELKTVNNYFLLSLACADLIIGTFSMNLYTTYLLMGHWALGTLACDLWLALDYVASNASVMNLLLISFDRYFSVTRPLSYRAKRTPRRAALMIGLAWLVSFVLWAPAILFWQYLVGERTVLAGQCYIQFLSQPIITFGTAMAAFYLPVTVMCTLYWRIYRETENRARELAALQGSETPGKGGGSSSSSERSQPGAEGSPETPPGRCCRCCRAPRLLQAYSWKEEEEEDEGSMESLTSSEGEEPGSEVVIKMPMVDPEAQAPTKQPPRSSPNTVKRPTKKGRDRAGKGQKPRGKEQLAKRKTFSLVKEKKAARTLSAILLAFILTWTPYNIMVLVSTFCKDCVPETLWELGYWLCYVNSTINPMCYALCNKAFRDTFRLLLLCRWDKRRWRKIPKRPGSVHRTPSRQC
# Method in brief: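 Compounds were tested at 15 concentrations in three independent runs. Dye-loaded CHRM1-CHO cells were exposed 5 min at room temperature before stimulation by acetylcholine added at 50nM. Intracellular calcium was read kinetically on FDSS for 3 min.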
# [13] = target: Muscarinic acetylcholine receptor M1 (Homo sapiens) (UniProt P11229); test: Cholinergic receptor muscarinic 1 (CHRM1) small molecule agonists, cell-based qHTS assay (AID 1963589); also: nearly all actives have a fitted effect of over 35% in size
# Method in brief: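 Cells were plated and incubated 18 h at 37 C/5% CO2, loaded with calcium dye for 1 h at 37 C, then treated with compounds in DMSO. Fluorescence was recorded kinetically at 1 sec intervals.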
# [14] = cAMP Responsive Elements (CRE) small molecule agonists, cell-based qHTS assay (AID 1963590)
# Method in brief: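 Cells carrying a CRE-driven beta-lactamase reporter (HEK 293T) are seeded, incubated overnight (18 h), and treated with test compounds for 3 h at 37 C; reporter activity is then detected with a FRET substrate after 2 h at room temperature.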
# [15] = cAMP Responsive Elements (CRE) small molecule antagonists, cell-based qHTS assay (AID 1963591; active = well fitted inhibition curve with a large enough effect in the signal ratio in the repeat runs, not every such curve was filed as active; the % refers to the signal ratio)
# Method in brief: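 Cells (CRE-bla HEK 293T, DMEM with 10% dialyzed FBS and 25 mM HEPES) are seeded and incubated 18 h. Compounds are added with NKH477 agonist at 0.25 uM final for 3 h, then FRET substrate for 2 h.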
# [16] = target: Beta-2 adrenergic receptor (Homo sapiens) (UniProt P07550); test: Adrenergic beta2 receptor (ADRB2) small molecule antagonists, cell-based qHTS assay (AID 1963592); also: series mostly up to about 92 µM; nearly all actives have a fitted effect of over 50% in size
# Chain of Beta-2 adrenergic receptor (Homo sapiens) (P07550 whole entry, looked up): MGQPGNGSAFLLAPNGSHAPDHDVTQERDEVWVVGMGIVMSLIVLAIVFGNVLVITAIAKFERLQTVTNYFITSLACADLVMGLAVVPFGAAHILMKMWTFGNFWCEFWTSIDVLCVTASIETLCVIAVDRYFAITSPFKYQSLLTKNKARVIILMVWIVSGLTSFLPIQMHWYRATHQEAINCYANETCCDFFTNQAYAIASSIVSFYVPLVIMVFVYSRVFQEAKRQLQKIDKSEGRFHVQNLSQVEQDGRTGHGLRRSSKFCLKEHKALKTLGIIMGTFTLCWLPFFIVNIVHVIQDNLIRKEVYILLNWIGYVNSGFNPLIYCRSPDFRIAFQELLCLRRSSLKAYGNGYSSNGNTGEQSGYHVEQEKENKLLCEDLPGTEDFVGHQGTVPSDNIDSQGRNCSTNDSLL
# Method in brief: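 Assay format: CHO-ADRB2 cells, 18-20hr seeding at 37C/5% CO2, then compound plus 1nM isoproterenol agonist mix for 0.5hr RT. Homogeneous time-resolved fluorescence cAMP detection after 1hr, expressed as 665/615 nm ratio.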
# [17] = target: Beta-2 adrenergic receptor (Homo sapiens) (UniProt P07550); test: Adrenergic beta2 receptor (ADRB2) small molecule agonists, cell-based qHTS assay (AID 1963593);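 also: CHO cells stably overexpressing human ADRB2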
# Method in brief: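 CHO cells stably over-expressing ADRB2 were plated overnight at 37C, then dosed with compounds plus a stimulation mix containing 100uM IBMX and 25uM Ro-20-1724 for 0.5hr at room temperature. cAMP was measured by HTRF competition, 1hr.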
# [18] = target: D(2) dopamine receptor (Homo sapiens) (UniProt P14416); test: Dopamine D2 receptor (DRD2) small molecule antagonists, cell-based qHTS assay (AID 1963595; active = well fitted inhibition curve with a large enough effect in the signal ratio in the repeat runs, with a control signal flat; the % refers to the signal ratio)
# Chain of D(2) dopamine receptor (Homo sapiens) (P14416 whole entry, looked up): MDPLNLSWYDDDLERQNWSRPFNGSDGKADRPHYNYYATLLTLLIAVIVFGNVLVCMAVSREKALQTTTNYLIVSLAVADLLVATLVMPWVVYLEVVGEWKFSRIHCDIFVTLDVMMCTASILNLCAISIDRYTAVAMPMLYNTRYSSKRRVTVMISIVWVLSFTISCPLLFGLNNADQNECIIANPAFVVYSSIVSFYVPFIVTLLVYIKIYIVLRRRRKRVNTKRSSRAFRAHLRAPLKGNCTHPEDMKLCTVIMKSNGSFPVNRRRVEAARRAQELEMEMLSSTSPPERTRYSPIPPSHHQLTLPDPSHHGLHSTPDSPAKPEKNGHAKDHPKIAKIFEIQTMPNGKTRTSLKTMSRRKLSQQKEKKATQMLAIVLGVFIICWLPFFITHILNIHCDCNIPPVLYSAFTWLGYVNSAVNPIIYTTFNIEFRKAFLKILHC
# Method in brief: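 Antagonist mode in DRD2-HEK293 cells: after compound addition with 0.1 mM Ro20-1724, cells received quinpirole (12 nM) and NKH477 (200 nM) for 30 min at room temperature; HTRF cAMP read after 1 h detection.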
# [19] = target: D(2) dopamine receptor (Homo sapiens) (UniProt P14416); test: Dopamine D2 receptor (DRD2) small molecule agonists, cell-based qHTS assay (AID 1963594); also: nearly all actives have a fitted effect of over 35% in size
# Method in brief: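 HEK293 cells stably expressing DRD2 were cultured 24 h at 37 C, then given Ro20-1724 (0.1 mM final) and compounds for 10 min at room temperature. NKH477 (200nM) was then added for 30 min. cAMP was read by HTRF.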
# [20] = p53 small molecule agonists, cell-based qHTS assay with human liver microsomes: qHTS cell viability counter screen (AID 1963579); also: nearly all actives have a fitted effect of over 45% in size
# Method in brief: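 p53RE-bla cells, 4,000/well, dosed 5 hours after plating, with human liver microsomes (0.5 mg/mL final) plus NADPH (0.5 mg/mL final), 16 hours at 37 C. Viability read as CellTiter-Glo luminescence after 30 min at room temperature.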
SMILES,Potency [1],Potency [2],Potency [3],Potency [4],Potency [5],Potency [6],Potency [7],Potency [8],Potency [9],Potency [10],Potency [11],Potency [12],Potency [13],Potency [14],Potency [15],Potency [16],Potency [17],Potency [18],Potency [19],Potency [20]
CC(=O)Oc1cccc(C)c1,inactive,inactive,inactive,inactive,inactive,inactive,inactive,inactive,inactive,inactive,inactive,inactive,inactive,inactive,inactive,inactive,inactive,inactive,–,–
CCS(=O)(=O)c1ccc(OC)c(C(=O)OC)c1,inactive,inactive,inactive,inactive,inactive,inactive,inactive,inactive,inactive,inactive,inactive,–,inactive,inactive,inactive,inactive,inactive,inactive,–,–
CCCCCCCCCCCCN1CCCCCC1=O,61.1 µM (active),inactive,inactive,inactive,inactive,inactive,inactive,–,inactive,inactive,inactive,–,inactive,–,inactive,inactive,inactive,inactive,inactive,–
CCCCC/C=C\C/C=C\CCCCCCCC(=O)NC(C)c1ccccc1 (stereo not drawn),inactive,inactive,inactive,inactive,inactive,inactive,inactive,–,–,inactive,inactive,inactive,inactive,–,–,inactive,inactive,inactive,inactive,–
Cc1ccc(C=O)cc1C,inactive,inactive,inactive,inactive,inactive,–,inactive,inactive,inactive,inactive,inactive,inactive,inactive,–,inactive,inactive,–,inactive,–,inactive
COc1ccc(S(=O)(=O)Nc2nnc(CC(C)C)s2)cc1,inactive,inactive,inactive,inactive,inactive,inactive,–,inactive,inactive,–,inactive,inactive,inactive,inactive,inactive,inactive,–,inactive,–,inactive
ClCCOCCOCCCl,inactive,inactive,inactive,inactive,inactive,inactive,–,inactive,inactive,inactive,inactive,inactive,inactive,inactive,–,inactive,inactive,inactive,inactive,inactive
Cc1ccc(C(=O)C(C)CN2CCCCC2)cc1 (stereo not drawn),inactive,inactive,inactive,inactive,inactive,–,inactive,inactive,inactive,–,–,–,–,–,inactive,inactive,–,–,inactive,inactive
